Results taken from PubChem BioAssay AID1531 (NMMLSC, 2009).
The campaign covered roughly 290,000 compounds. About 3,300 (1.1%) were called active. Only a selection was taken, and actives are over-represented in it overall. Unmarked numbers belong to inactive results. Rule as the data show it: active = binding response below about 67% or above about 130%; inconclusive = no clear call, values can overlap the other calls; inactive = in between.

target: Mitogen-activated protein kinase kinase kinase 2 (Homo sapiens) (UniProt Q9Y2U5); experiment: modulators of MEK5 binding to wildtype MEKK2, primary screen, biochemical, multiplex bead flow cytometry, Alexa488-MEK5 (AID 1531); conditions: Alexa488-MEK5 binding to MEKK2 WT, at 10 µM, actives lie on both sides

Compound	binding response (% of control)
COc1cccc(OCCCN2CCCCCC2)c1	102%
CCC1CCCCN1CCCNC(=O)C1CCC(Cn2c(=O)[nH]c3ccccc3c2=O)CC1 (configuration not stated)	110%
O=C(NCc1ccco1)/C(=C\c1cccc([N+](=O)[O-])c1)NC(=O)c1ccco1	101%
Cc1onc(-c2ccccc2Cl)c1C(=O)NCCn1ccc2ccccc21	98%
CCCC/S(C)=N/S(=O)(=O)c1ccc(C)cc1 (configuration not stated)	102%
CCN(CC)CCn1cnc2c1c(=O)[nH]c(=O)n2Cc1ccccc1	104%
CSc1nnc(NC(=O)c2nc(S(=O)(=O)Cc3ccc(C)cc3)ncc2Cl)s1	101%
Cc1cc(C)cc(C(=O)NC(CC(N)=O)c2ccc(N3CCC(N4CCCCC4)CC3)c([N+](=O)[O-])c2)c1 (configuration not stated)	105%
Cc1cc(C)c(NC(=O)C[N+](C)(C)CC(O)COc2cccc3ccccc23)c(C)c1 (configuration not stated)	149% (active)
CN(C)CCCN(C(=O)c1ccc(S(=O)(=O)N2CCCCCC2)cc1)c1nc2ccc(Br)cc2s1	237% (active)
Clc1ccccc1-c1cc(COc2ccc3ccccc3c2)no1	-1% (active)
CCOc1ccc(N(CC(=O)NCCc2ccc(F)cc2)S(=O)(=O)c2ccccc2)cc1	96%
COc1ccc(S(=O)(=O)NCCc2c[nH]c3ccccc23)cc1OC	100%
CC1(C)C=Cc2c(ccc3c2OC[C@@H](c2ccc(O)cc2O)C3)O1	107%
CCN(CC)c1ccc(/C=N/NC(=O)CNC(=O)c2cccs2)cc1	92%
O=C(N/N=C\c1cc2c(cc1Cl)OCO2)c1ccc(Br)s1	103%
CC(C)(C)NC(=O)Cn1cnc2cc([N+](=O)[O-])ccc2c1=O	88%
Cc1noc(C)c1C(=O)OCC(=O)/C=C1\N(C)c2ccccc2C1(C)C	96%
Cc1cc(C)c(OCC(=O)N(Cc2cccs2)C2CCS(=O)(=O)C2)c(C)c1 (configuration not stated)	101%
Cc1cccc(NC(=O)c2ccc(S(=O)(=O)N(C)CC3CCCO3)cc2)c1C (configuration not stated)	99%
COc1ccc2c(c1)c(C(=O)N/N=C/c1cccs1)c(C)n2C	99%
CC1CCC2CCCCC2N1C(=O)c1cc([N+](=O)[O-])cc([N+](=O)[O-])c1 (configuration not stated)	97%
O=S(=O)(c1ccccc1)c1nc(Cc2ccccc2)oc1N1CCOCC1	102%

Compound	binding response (% of control)
CCOc1cc(C)c(S(=O)(=O)NCc2ccccn2)cc1C	102%
CN(C)CCCNC(=S)N1CCN(c2nc(-c3ccccc3)cs2)CC1	149% (active)
CCn1cc(CN2CCC(C(=O)Nc3cccc(-c4cccc(Cl)c4)c3)CC2)cn1	160% (active)
CC(C)(c1ccccc1)c1ccc(OCCN)cc1	117%
Cn1c(C(=O)NCCc2ccsc2)cc2c(=O)n(C)c3ccccc3c21	97%
CCN(CC)S(=O)(=O)c1ccc(N2CCOCC2)c(NC(=O)C2CSC3(C)CCC(=O)N23)c1 (configuration not stated)	100%
COc1ccc(-c2[nH]ncc2CN(C)Cc2c(C)n[nH]c2C)c(OC)c1	-2% [inhibitor] (active)
Cc1ccc(NC(=S)NCCc2ccc(Cl)cc2)c(C)c1	111%
CCn1c(SCc2ccccc2)nc2cc(OC)c(OC)cc2c1=O	105%
CCn1cc(CN2CCC(C(=O)Nc3cccc(-c4cccc(Cl)c4)c3)CC2)c(C)n1	166% (active)
Cc1ccccc1NC(=O)NCC1CCN(Cc2cccc(Cl)c2)CC1	104%
COC(=O)C1(C)CC1(c1ccccc1)c1ccccc1 (configuration not stated)	104%
Cn1c(C(=O)NCCCN2CCN(c3cccc(Cl)c3)CC2)cc2c(=O)n(C)c3ccccc3c21	173% (active)
CC(C)(C)c1ccccc1NC(=O)CN1C(=O)NC2(CCCC2)C1=O	100%
Cc1ccccc1C1CC(c2cccs2)=NN1S(C)(=O)=O (configuration not stated)	16% (active)
CSc1nc2ccc(S(=O)(=O)N3CCc4ccccc43)cc2s1	98%
OC(CNCC1CCCO1)Cn1c2ccc(Br)cc2c2cc(Br)ccc21 (configuration not stated)	141% (active)
COc1ccc(NC(=O)CSc2nc3ccccc3c(=O)n2C)cc1	105%
CCn1c(-c2cc(OC)ccc2OC)csc1=Nc1c(C)n(C)n(-c2ccccc2)c1=O	107%
N#CCc1c(C#N)c(N)nc(N2CCCC2)c1C#N	107%
COc1ccc(OC)c(S(=O)(=O)N2CCCC(C(=O)NCCc3ccccc3)C2)c1 (configuration not stated)	100%
Cc1ccc(CN(N=Nc2nonc2N)c2nonc2N)c(C)c1	92%
COCCN1C=C2C(=O)C(C)(OC(=O)C3CCCC3)C(=O)C=C2C=C1c1ccsc1 (configuration not stated)	164% (active)

Compound	binding response (% of control)
CCOC(=O)c1c(-c2cccc(C)c2)csc1NC(=O)c1c(-c2ccccc2)noc1C	84%
CN(C)c1ccc(/C=C2\NC(=S)N(Cc3ccccc3)C2=O)cc1	72% [inhibitor] (active)
COc1ccc(CNC(=O)C2CCN(S(=O)(=O)N3CCOCC3)CC2)cc1	100%
OCC1(CCOc2ccccc2)CCN(Cc2cn[nH]c2-c2ccccc2)CC1	94%
NC(N)=N/N=C/c1ccc(OCc2ccc(Cl)cc2Cl)cc1	213% (active)
COc1ccc(/C=N/N=C2/C(=O)Nc3ccccc32)cc1O	98%
COc1ccc(N2CCN(CCNC(=O)Nc3cc(Cl)ccc3Cl)CC2)cc1	113%
Cc1c(NC(=O)CSc2cccc3cccnc23)c(=O)n(-c2ccccc2)n1C	99%
COc1ccc(CNC(=O)[C@@H]2CC=C[C@@H]3CCN(C4CC4)C(=O)[C@@H]32)cc1	98%
Cc1ccc(NC(=S)N(CCCN2CCC(C)CC2)Cc2ccco2)cc1	107%
O=C(Nc1cccc(-c2cscn2)c1)C1CCN(Cc2ccsc2)CC1	112%
COC(=O)c1[nH]c2ccc(Br)cc2c1NC(=O)Oc1ccccc1	103%
O=C(CN1C(=O)S/C(=C\c2ccccc2Cl)C1=O)NC1C=CS(=O)(=O)C1 (configuration not stated)	101%
Cc1ccc(CN(CC(=O)NC2CCCCC2)C(=O)c2csnn2)cc1	104%
Cc1ccc(C(=O)NCCN2CCOCC2)cc1C	99%
CCCOc1ccc(Cl)cc1Nc1nc(NCCO)nc(N2CCCC2)n1	112%
O=C(COc1ccc([N+](=O)[O-])cc1)Nc1cccc(C(=O)Nc2ccccc2C(=O)O)c1	94%
COc1ccccc1N1CCN(c2nc(C)cc(=O)[nH]2)CC1	107%
CC1CCCN(c2ccc(C(=O)NCCc3ccccc3)cn2)C1 (configuration not stated)	97%
C#CCOCCOCCOCCNc1nc(N2CCN(C(=O)[C@H](CCC(=O)O)n3cc(C(N)CO)nn3)CC2)nc(N2CCN(C(=O)[C@H](CCCCN)n3cc(C(N)[C@H](C)CC)nn3)CC2)n1 (some centres not stated)	97%
CN1CCN(/N=C/c2ccc(C#N)cc2)CC1	166% (active)
COC(C/C=C/C(=O)[C@@H](C)OCc1ccccc1)OC	99%
S=C(NCc1ccc(Cl)cc1)NC12CC3CC(CC(C3)C1)C2	160% (active)

Compound	binding response (% of control)
O=C(Nc1ccc(Cl)c(Cl)c1)c1ccccc1NC(=O)C1CC=CCC1C(=O)O (configuration not stated)	104%
CC(=O)Nc1ccc(Nc2ncnc3c2nnn3Cc2ccccc2Cl)cc1	107%
CCOc1ccccc1NC(=O)NC1CCCCCCC1	98%
CC(NC(=O)C1CCCN(S(=O)(=O)c2ccc(-n3cnnn3)cc2)C1)c1ccc(F)cc1 (configuration not stated)	108%
CN1C(=O)C2(OCCCO2)c2cc(Cl)ccc21	109%
CCc1ccccc1NC(=O)c1ccc2snnc2c1	100%
COc1ccc(N(C)S(=O)(=O)c2ccc3c(c2)CC(C)N3C(=O)C2CC2)c(OC)c1 (configuration not stated)	101%
COc1ccc(CCNC(=O)C2CCCN(S(=O)(=O)c3ccc(OC)cc3)C2)cc1 (configuration not stated)	94%
O=C(/C=C/c1ccc(OCc2c(F)cccc2Cl)cc1)N1CCOCC1	74%
Cc1c(CCO)sc[n+]1CC(=O)OC12CC3CC(CC(C3)C1)C2	97%
O=[N+]([O-])c1ccc(N=Cc2c(O)ccc3ccccc23)cc1	95%
CCC1CCCCN1CCCNC(=O)Cn1nc(-c2ccccc2)ccc1=O (configuration not stated)	108%
O=C(NCCNc1ccccc1[N+](=O)[O-])c1ccccc1F	105%
CCOCCCn1c(SCC(=O)Nc2cc(OC)ccc2OC)nc2ccccc2c1=O	105%
CCn1cc(CN2CCC(n3nccc3NC(=O)CCCc3ccccc3)CC2)c(C)n1	108%
COc1cccc(/C=N/Nc2ncc(C(F)(F)F)cc2Cl)c1O	96%
COc1cc2ccccc2cc1C(=O)N(CCN(C)C)c1nc2c(F)cccc2s1	113%
COC(=O)C(C)n1cnc2c(nnn2-c2cccc(Cl)c2)c1=O (configuration not stated)	106%
Cc1cccc(OCC(O)CN2CCN(CCN3C(=O)c4cccc5cccc(c45)C3=O)CC2)c1C (configuration not stated)	146% (active)
C=CC1=C(C(=O)O)N2C(=O)[C@@H](NC(=O)/C(=N/OCC(=O)O)c3csc(N)n3)[C@H]2SC1	98%
Cc1c(CCOC(=O)CC23CC4CC(CC(C)(C4)C2)C3)sc[n+]1Cc1ccc([N+](=O)[O-])cc1	172% (active)
O=C(NCCc1ccccc1)C1CC1	103%
O=C1N[C@@H](Cc2ccccc2)C(=O)N2[C@@H]3N(S(=O)(=O)c4ccc(F)cc4)c4ccccc4[C@]3(Br)C[C@@H]12	98%
